This is an account of results in ChEMBL document CHEMBL1961873, “Compounds: GSK PKIS; Assays: Nanosyn kinase panel” (2012).

For assay [1], the target named is Mitogen-activated protein kinase kinase kinase kinase 4 (Homo sapiens) (UniProt O95819). The following applies: at 1 µM.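 Further: reported figure is an averaged inhibition value.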
Assay [2] addresses Dual specificity mitogen-activated protein kinase kinase 1 (Homo sapiens) (UniProt Q02750). The following applies: at 0.1 µM.
For assay [3] the target is unchanged. The settings on record: at 1 µM.
Assay [4] addresses Misshapen-like kinase 1 (Homo sapiens) (UniProt Q8N4C8). The following applies: at 0.1 µM.
For assay [5] the target is unchanged. The following applies: at 1 µM.
Assay [6] addresses T1, Serine/threonine-protein kinase 4 (Homo sapiens) (UniProt Q13043).
T1 sequence (whole entry): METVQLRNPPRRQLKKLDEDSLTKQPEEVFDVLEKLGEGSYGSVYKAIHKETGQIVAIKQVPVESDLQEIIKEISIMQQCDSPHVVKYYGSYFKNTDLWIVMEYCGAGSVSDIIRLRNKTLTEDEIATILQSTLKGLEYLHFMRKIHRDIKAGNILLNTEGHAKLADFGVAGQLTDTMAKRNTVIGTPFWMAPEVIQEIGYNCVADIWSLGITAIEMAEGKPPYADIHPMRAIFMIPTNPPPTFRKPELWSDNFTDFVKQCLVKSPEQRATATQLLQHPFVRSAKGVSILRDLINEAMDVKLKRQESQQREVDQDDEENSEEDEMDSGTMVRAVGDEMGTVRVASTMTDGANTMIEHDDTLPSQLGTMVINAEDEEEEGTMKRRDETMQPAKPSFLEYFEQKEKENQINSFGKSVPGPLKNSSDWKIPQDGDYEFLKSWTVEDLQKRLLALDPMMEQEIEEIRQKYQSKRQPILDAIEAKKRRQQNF
The settings on record: at 0.1 µM.

Assay [7] has as its target T1, Serine/threonine-protein kinase 4 (Homo sapiens). The settings on record: at 1 µM.
Assay [8] has as its target T2, Serine/threonine-protein kinase 3 (Homo sapiens) (UniProt Q13188).
T2 sequence (whole entry): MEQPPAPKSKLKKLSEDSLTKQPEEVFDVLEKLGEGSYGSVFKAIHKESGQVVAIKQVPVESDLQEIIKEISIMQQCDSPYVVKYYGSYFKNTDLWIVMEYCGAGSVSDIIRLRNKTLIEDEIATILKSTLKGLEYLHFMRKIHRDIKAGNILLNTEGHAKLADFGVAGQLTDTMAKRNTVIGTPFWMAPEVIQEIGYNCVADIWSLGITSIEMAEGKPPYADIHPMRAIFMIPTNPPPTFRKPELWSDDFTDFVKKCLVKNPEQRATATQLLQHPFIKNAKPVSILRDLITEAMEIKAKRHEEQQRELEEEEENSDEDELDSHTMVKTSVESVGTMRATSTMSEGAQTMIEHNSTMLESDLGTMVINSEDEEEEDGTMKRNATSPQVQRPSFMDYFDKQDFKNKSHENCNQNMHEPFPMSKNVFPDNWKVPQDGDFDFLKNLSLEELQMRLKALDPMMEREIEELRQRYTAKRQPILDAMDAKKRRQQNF
The settings on record: at 0.1 µM.

Assay [9] has as its target T2, Serine/threonine-protein kinase 3 (Homo sapiens). The following applies: at 1 µM.
The target of assay [10] is Serine/threonine-protein kinase 26 (Homo sapiens) (UniProt Q9P289). The settings on record: at 0.1 µM.
Serine/threonine-protein kinase 26 (Homo sapiens), sequence (Q9P289 2-416 limits assumed): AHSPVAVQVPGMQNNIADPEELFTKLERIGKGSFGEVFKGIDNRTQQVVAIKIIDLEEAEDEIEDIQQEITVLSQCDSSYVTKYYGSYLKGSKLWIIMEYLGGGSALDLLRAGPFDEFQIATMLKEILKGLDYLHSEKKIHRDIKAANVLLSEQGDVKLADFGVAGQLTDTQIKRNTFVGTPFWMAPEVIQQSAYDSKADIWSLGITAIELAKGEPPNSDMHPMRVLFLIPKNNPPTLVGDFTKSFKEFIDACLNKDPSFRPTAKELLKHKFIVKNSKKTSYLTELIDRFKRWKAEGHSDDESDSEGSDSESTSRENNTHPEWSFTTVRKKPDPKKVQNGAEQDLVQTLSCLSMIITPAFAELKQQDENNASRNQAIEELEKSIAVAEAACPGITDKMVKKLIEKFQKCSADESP

Mitogen-activated protein kinase kinase kinase kinase 4 (Homo sapiens), sequence (O95819 2-1239 limits assumed): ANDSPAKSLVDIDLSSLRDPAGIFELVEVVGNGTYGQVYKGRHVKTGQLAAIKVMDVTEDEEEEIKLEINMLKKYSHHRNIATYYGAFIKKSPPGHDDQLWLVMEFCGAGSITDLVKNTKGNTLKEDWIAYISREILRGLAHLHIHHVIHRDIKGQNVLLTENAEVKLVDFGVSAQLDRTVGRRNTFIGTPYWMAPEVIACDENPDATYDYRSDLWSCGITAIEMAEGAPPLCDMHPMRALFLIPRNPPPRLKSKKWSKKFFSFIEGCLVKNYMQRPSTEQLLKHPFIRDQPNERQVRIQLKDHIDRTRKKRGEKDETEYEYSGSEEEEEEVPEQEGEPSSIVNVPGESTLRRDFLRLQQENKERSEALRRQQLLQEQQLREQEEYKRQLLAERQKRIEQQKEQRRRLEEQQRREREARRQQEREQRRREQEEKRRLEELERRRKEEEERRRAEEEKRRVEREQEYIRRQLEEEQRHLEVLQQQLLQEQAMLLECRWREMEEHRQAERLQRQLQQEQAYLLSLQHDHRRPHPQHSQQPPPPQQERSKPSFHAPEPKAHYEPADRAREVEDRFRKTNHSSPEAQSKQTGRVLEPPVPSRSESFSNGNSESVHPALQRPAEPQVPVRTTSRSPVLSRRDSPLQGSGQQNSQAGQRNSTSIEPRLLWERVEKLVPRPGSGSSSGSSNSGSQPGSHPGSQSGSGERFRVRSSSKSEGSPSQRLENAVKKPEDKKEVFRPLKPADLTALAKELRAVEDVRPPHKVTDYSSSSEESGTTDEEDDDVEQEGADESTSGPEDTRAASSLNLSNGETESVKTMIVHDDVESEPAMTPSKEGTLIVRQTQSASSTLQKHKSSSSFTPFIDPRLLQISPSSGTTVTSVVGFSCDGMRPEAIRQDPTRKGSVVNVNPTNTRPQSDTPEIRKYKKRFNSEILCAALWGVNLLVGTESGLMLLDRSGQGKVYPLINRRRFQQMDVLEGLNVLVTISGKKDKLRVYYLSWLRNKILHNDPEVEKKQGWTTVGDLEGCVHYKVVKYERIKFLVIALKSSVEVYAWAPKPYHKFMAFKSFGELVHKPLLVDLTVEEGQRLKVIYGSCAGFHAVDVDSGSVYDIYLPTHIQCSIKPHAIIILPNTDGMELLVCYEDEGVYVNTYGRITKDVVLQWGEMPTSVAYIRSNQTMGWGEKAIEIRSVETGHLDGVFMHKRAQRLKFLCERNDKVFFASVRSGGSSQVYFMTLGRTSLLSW
Misshapen-like kinase 1 (Homo sapiens), sequence (Q8N4C8 whole entry, looked up): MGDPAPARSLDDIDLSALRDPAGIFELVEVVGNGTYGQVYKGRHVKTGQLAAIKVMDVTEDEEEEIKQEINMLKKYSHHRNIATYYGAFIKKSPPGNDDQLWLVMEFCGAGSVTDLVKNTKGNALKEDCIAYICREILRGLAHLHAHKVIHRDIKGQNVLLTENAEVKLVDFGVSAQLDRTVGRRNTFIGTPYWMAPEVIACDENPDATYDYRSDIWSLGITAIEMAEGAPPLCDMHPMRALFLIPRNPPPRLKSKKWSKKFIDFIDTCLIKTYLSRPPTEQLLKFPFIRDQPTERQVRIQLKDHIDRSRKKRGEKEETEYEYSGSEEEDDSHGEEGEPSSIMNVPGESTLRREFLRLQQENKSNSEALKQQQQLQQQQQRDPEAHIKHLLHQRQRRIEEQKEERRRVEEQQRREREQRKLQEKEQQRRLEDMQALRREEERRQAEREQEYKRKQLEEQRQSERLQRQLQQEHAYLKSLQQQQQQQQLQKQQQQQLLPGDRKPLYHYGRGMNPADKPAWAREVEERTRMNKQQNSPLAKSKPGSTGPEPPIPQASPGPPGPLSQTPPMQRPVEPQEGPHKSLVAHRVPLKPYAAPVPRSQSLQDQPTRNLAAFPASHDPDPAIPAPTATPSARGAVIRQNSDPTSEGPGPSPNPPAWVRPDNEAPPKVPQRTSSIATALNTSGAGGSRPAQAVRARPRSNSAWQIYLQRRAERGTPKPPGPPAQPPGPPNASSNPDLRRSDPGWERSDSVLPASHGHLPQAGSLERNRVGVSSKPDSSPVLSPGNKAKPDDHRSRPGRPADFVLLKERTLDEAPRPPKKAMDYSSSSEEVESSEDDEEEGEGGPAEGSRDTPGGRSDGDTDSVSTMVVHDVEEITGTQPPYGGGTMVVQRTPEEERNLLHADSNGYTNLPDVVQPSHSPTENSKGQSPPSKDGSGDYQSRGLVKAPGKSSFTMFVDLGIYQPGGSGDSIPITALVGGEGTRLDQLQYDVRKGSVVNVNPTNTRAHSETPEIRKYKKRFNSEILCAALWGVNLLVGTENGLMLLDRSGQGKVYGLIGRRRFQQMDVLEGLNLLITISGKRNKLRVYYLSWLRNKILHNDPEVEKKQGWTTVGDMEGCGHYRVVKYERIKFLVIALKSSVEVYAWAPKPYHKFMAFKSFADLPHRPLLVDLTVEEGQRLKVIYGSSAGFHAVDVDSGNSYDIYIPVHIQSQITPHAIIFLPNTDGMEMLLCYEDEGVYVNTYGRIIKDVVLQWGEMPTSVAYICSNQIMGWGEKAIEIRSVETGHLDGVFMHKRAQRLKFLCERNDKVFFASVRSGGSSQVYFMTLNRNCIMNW
Dual specificity mitogen-activated protein kinase kinase 1 (Homo sapiens), sequence (Q02750 whole entry): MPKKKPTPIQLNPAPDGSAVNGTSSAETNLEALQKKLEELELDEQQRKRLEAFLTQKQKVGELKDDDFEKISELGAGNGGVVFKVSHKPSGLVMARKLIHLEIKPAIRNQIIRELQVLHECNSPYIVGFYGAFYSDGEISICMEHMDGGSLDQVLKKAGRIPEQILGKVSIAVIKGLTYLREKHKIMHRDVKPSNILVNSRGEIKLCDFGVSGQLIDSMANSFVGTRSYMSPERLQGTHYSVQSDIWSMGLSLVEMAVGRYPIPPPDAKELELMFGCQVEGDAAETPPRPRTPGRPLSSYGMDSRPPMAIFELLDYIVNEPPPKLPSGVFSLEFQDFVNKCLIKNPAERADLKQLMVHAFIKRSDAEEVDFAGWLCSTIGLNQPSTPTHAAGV

For `COc1ccc(-c2nn3ncccc3c2-c2ccnc(Nc3ccc4c(c3)OCCO4)n2)cc1`, the inhibition (commonly the drop in the measured response relative to a control, in per cent) in assay [1] is 9.82%; in assay [2] it was 0.5%; in [3], 1.59%; in [4], 3.01%; in assay [5] it was 7.26%; in [6], -0.55%. In addition, the inhibition in [7] was 1.99%; in [8] it was -0.94%; in assay [9], -0.28%; in [10] it was 0.86%.
As for `CCN(CC)S(=O)(=O)c1ccc(OC)c(Nc2ncc(-c3ccccc3)o2)c1`, the inhibition is 7.43% in assay [1]; -0.08% in assay [2]; 0.32% in [3]; 4.58% in [4]; 7.11% in assay [5]; 6.37% in [6]. Moreover, the inhibition in assay [7] was 11%; in [8] it was 7%; in [9], 9.26%; in [10], 0.95%.
In the case of `CCOc1ccc2c(-c3ccnc(Nc4cccc(C(F)(F)F)c4)n3)cnn2n1`, the inhibition in assay [1] amounted to 4.83%; in [2], 2.29%; in assay [3], 0.44%; in [4], 3.9%; in assay [5], 7.19%; in [6], 3.72%. Further, the inhibition in [7] came to 3.98%; in assay [8], 5.61%; in assay [9], 6.48%; in assay [10], 0.02%.
Consider `Cc1cccc2c1NC(=O)/C2=N\Nc1ccc(S(N)(=O)=O)cc1`, for which the inhibition in [1] is 48.9%; in [2] it was 2.57%; in assay [3], 1.95%; in assay [4], 7.44%; in assay [5], 34.6%; in assay [6], 6.81%. In addition, the inhibition in [7] was 24.4%; in assay [8], 7.49%; in assay [9], 15.2%; in assay [10], -2.65%.
Take `COC(=O)c1sc(-n2cnc3cc(OC)c(OC)cc32)cc1OCc1ccccc1C(F)(F)F`: the inhibition in assay [1] was 10.1%; in assay [2], 5.37%; in [3], 4.96%; in assay [4] it was 5.47%; in assay [5], 11.2%; in assay [6], 4.68%. For the same molecule, the inhibition in assay [7] was 9.69%; in assay [8] it was 5.78%; in assay [9], 9.15%; in assay [10], -1.48%.
In the case of `Fc1ccc(-c2nn3ccccc3c2-c2ccncc2)cc1`, the inhibition in assay [1] came to 38.3%; in [2], 1.23%; in assay [3], 2.3%; in [4], 4.74%; in assay [5], 22.3%; in [6] it was 0.01%. The inhibition is 0.15% in assay [7], 0.09% in assay [8], 0.63% in assay [9] and -1.27% in assay [10].
As for `CCCN(CCS(C)(=O)=O)Cc1ccc(-c2ccc3ncnc(Nc4ccc(OCc5cccc(F)c5)c(Cl)c4)c3c2)o1`, the inhibition is 11.1% in [1]; 1.53% in assay [2]; 1.76% in assay [3]; 2.96% in assay [4]; 7.61% in assay [5]; 2.67% in assay [6]. The inhibition in assay [7] was found to be 4.13%; in assay [8] it was 0.87%; in assay [9], 2.11%; in assay [10] it was 0.58%.
As to `COc1cccc(-n2ncc3c(N/N=C/c4ccc(F)cc4)ncnc32)c1`, the inhibition in [1] worked out at 21.2%; in [2], 4.9%; in assay [3] it was 3.13%; in [4], 7.39%; in assay [5], 17.2%; in [6], 7.56%. Besides, the inhibition in assay [7] was 9.41%; in assay [8] it was 9.36%; in assay [9] it was 9.98%; in assay [10] it was -1.54%.
With `COc1ccc2c(-c3ccnc(Nc4cccc(OC(F)(F)F)c4)n3)cnn2n1`, the inhibition in [1] stood at 11.5%; in assay [2], 6.37%; in assay [3] it was 6.2%; in [4] it was 5.92%; in [5], 10.5%; in assay [6], 8.73%. The inhibition is 9.62% in [7], 9.08% in [8], 9.55% in assay [9] and -1.2% in assay [10].
Take `N#Cc1c(NC(=O)c2ccc(F)cc2)sc2c1CCCC2`: the inhibition is 5.3% in [1]; 1.23% in assay [2]; 1.68% in assay [3]; 2.23% in assay [4]; 4.89% in assay [5]; -0.35% in assay [6]. In addition, the inhibition in assay [7] is 2.59%; in assay [8], 0.16%; in assay [9], 3.36%; in assay [10], -0.1%.
For the molecule `Cc1cccc(Nc2ncc(-c3ccccc3)o2)c1`, the inhibition was found to be 14.1% in [1]; 2.53% in assay [2]; 2.53% in assay [3]; 2.9% in assay [4]; 10.2% in [5]; 1.44% in assay [6]. The inhibition in assay [7] worked out at 4.08%; in [8], 1.8%; in assay [9], 4.97%; in assay [10], 0.69%.
On to `COc1cc2c(cc1Nc1nc(Nc3ccsc3C(N)=O)c3cc[nH]c3n1)N(C(=O)CN(C)C)CCC2(C)C`, for which the inhibition in assay [1] is 14.8%; in [2], 6.86%; in [3] it was 12.3%; in assay [4], 11.4%; in assay [5], 15.3%; in assay [6], 15.6%. In addition, the inhibition was 47.7% in assay [7], 12.3% in assay [8], 22.1% in assay [9] and 3.1% in [10].
Turning to `Cc1ccc2c(-c3ccnc(Nc4ccccc4)n3)c(-c3ccc(F)cc3)nn2n1`, the inhibition in assay [1] turned out to be 62.1%; in [2], 4.55%; in assay [3], 10.8%; in assay [4], 9.04%; in assay [5], 50.7%; in assay [6], 6.19%. In addition, the inhibition was 5.86% in assay [7], 8.21% in assay [8], 5.67% in assay [9] and -1.05% in assay [10].
As to `CC1=C(C(=O)Nc2cc(Cl)c3[nH]ncc3c2)C(c2ccc(C(F)(F)F)cc2)CC(=O)N1` (stereo not given), the inhibition was 10.2% in assay [1]; 9.84% in [2]; 35.5% in assay [3]; 4.68% in assay [4]; 9.18% in assay [5]; 3.11% in [6]. Further, the inhibition turned out to be 5.19% in assay [7], 1.89% in [8], 4.7% in [9] and 0.06% in [10].
As to `Nc1nc(-c2ccc(F)cc2)c(-c2ccc3ncccc3n2)s1`, the inhibition stood at 61.8% in [1]; 6.1% in [2]; 4.31% in assay [3]; 13.2% in [4]; 47.9% in [5]; 6.16% in assay [6]. Further, the inhibition in [7] was 6.98%; in assay [8], 7.16%; in assay [9] it was 5.82%; in assay [10], 0.24%.
